Measurements: PubChem BioAssay (NCATS)
Inconclusive results are not listed. A number with no mark means an inactive call. The source made the active and inactive calls. The call rests on the fitted dose curve; in most records, active means well fitted activation curve with a large enough effect; inconclusive means small, poorly fitted or top-dose-only effect, or effect the other way; inactive means flat fitted curve, though single readings scatter.

Assay: qHTS Assay for Identification of Small Molecule Agonists for Thrombopoietin (TPO) Signaling Pathway (AID 917)
Details: TPO signaling pathway reporter cells, agonist qHTS, stimulated with TPO at its EC50; series mostly up to 38.5 µM; activity, positive = activation: at the top concentration
Procedure: NIH Molecular Libraries Screening Centers Network [MLSCN]
NIH Chemical Genomics Center [NCGC]
The thrombopoietin (TPO) signaling pathway was assayed in murine Ba/F3 cells stably transfected with the human TPO receptor and a luciferase reporter gene controlled by the Glycoprotein IIb promoter (provided by Axxam). BaF3 cells are an IL-3-dependent pro B cell line that upon TPO stimulation, undergo cell division and induce the megakaryocyte marker, Glycoprotein IIb. The assay was screened at the EC50 of TPO (26 pM) to identify activators of the pathway.
NCGC Assay Protocol Summary:
Cells were maintained at 37 C and 5% CO2in RPMI with 10% fetal bovine serum, 0.5 ng/mL murine IL-3, 100U/ml penicillin and 100 ug/ml streptomycin. Prior to plating, cells were incubated overnight in medium without IL-3. Cells were plated at 250 cells/5uL/well into white solid 1536-well plates, 23 nL of compounds were delivered by a pin tool, and 1 uL of TPO (26 pM final concentration in IL-3 deficient medium) was added. Following 24 hrs of incubation at 37 C and 5% CO2, 4 uL of Steadylite detector mix (PerkinElmer) was added, the plates incubated at room temperature for 10 min and luminescence was measured for 10 s and 2X binning by a ViewLux detector (Perkin Elmer).
On the % scale 0 is the no-effect control and ±100 the full control effect; potency means the concentration at half of the fitted maximal effect.

Q: Which “activity, positive = activation” value does the source give for `Cc1cc(C(C)(C)C)c(O)c(C)c1CC1=NCCN1` here?
A: -12.1%

Q: For `CN1CCC(=C2c3ccccc3C=Cc3ccccc32)CC1`, which “activity, positive = activation” value is on record?
A: -28.6%

Q: With `CCOC(=O)C(C)(C)Oc1ccc(Cl)cc1` as the compound, how does the “activity, positive = activation” value read?
A: -18.1%

Q: For `NC(=O)NO`, which “activity, positive = activation” value is on record?
A: -28.2%

Q: For `Cc1cnc(C(=O)NCCc2ccc(S(=O)(=O)NC(=O)NC3CCCCC3)cc2)cn1`, which “activity, positive = activation” value is on record?
A: 10.5%

Q: For `Cn1c(=O)c2[nH]cnc2n(C)c1=O`, which “activity, positive = activation” value is on record?
A: -10.6%

Q: For `Clc1ccc(C(c2ccccc2Cl)C(Cl)Cl)cc1` (stereo not given), which “activity, positive = activation” value is on record?
A: -8.62%

Q: With `CN1CCN(C2=Nc3cc(Cl)ccc3Nc3ccccc32)CC1` as the compound, how does the “activity, positive = activation” value read?
A: -17.3%

Q: With `NC(=O)OCC(COC(N)=O)c1ccccc1` as the compound, how does the “activity, positive = activation” value read?
A: -11.6%

Q: With `O=C(c1ccc(F)cc1)C1CCN(CCn2c(=O)[nH]c3ccccc3c2=O)CC1` as the compound, how does the “activity, positive = activation” value read?
A: -4%

Q: For `Cn1c(=O)c2c(ncn2C)n(C)c1=O`, which “activity, positive = activation” value is on record?
A: -11.9%

Q: For `COc1nc(C)nc(Cl)c1NC1=NCCN1`, which “activity, positive = activation” value is on record?
A: -8.27%

Q: With `CN(C)c1nc(N(C)C)nc(N(C)C)n1` as the compound, how does the “activity, positive = activation” value read?
A: -8.85%

Q: For `O=c1c(O)c(-c2ccc(O)c(O)c2)oc2cc(O)cc(O)c12`, which “activity, positive = activation” value is on record?
A: -20.2%

Q: With `CC(C)Cc1ccc(C(C)C(=O)O)cc1` (stereo not given) as the compound, how does the “activity, positive = activation” value read?
A: 17.3%

Q: For `CC[N+](CC)(CC)CCOc1cccc(OCC[N+](CC)(CC)CC)c1OCC[N+](CC)(CC)CC`, which “activity, positive = activation” value is on record?
A: 0.784%

Q: For `CCc1cccc2c3c([nH]c12)C(CC)(CC(=O)O)OCC3` (stereo not given), which “activity, positive = activation” value is on record?
A: -0.664%

Q: For `CN(Cc1cnc2nc(N)nc(N)c2n1)c1ccc(C(=O)N[C@@H](CCC(=O)O)C(=O)O)cc1`, which “activity, positive = activation” value is on record?
A: -23.5%

Q: For `Nc1ccn([C@H]2CC[C@@H](CO)O2)c(=O)n1`, which “activity, positive = activation” value is on record?
A: -18.8%

Q: With `NS(=O)(=O)c1cc2c(cc1Cl)NCNS2(=O)=O` as the compound, how does the “activity, positive = activation” value read?
A: -22.8%

Q: For `Nc1nc2c(ncn2COC(CO)CO)c(=O)[nH]1`, which “activity, positive = activation” value is on record?
A: -14.4%

Q: With `Cc1cn([C@H]2C=C[C@@H](CO)O2)c(=O)[nH]c1=O` as the compound, how does the “activity, positive = activation” value read?
A: -8.03%

Q: Which “activity, positive = activation” value does the source give for `CN1C(C(=O)Nc2ccccn2)=C(O)c2ccccc2S1(=O)=O` here?
A: -11.5%

Q: With `N[C@@H](Cc1c[nH]c2ccc(O)cc12)C(=O)O` as the compound, how does the “activity, positive = activation” value read?
A: -5.95%

Q: Which Potency does the source give for `O=c1c(-c2ccc(O)cc2)coc2cc(O)cc(O)c12` here?
A: 1580 nM (active)

Q: Which “activity, positive = activation” value does the source give for `C[C@](N)(Cc1ccc(O)c(O)c1)C(=O)O` here?
A: -18.3%

Q: For `CCC1(c2ccccc2)C(=O)NCNC1=O`, which “activity, positive = activation” value is on record?
A: 8.02%

Q: For `CC(C)C(=O)Nc1ccc([N+](=O)[O-])c(C(F)(F)F)c1`, which “activity, positive = activation” value is on record?
A: -27.6%

Q: Which “activity, positive = activation” value does the source give for `NCCCCCC(=O)O` here?
A: -12.3%

Q: Which “activity, positive = activation” value does the source give for `Cn1cnc2c1c(=O)[nH]c(=O)n2C` here?
A: -10.8%

Q: For `NCCc1cnc[nH]1`, which “activity, positive = activation” value is on record?
A: -29.2%

Q: Which “activity, positive = activation” value does the source give for `Nc1c2c(nc3ccccc13)CCCC2` here?
A: -19.9%

Q: For `CN1CCC(=C2c3ccccc3CC(=O)c3sccc32)CC1`, which “activity, positive = activation” value is on record?
A: -0.557%

Q: With `Cc1ccccc1N1C(=O)c2cc(S(N)(=O)=O)c(Cl)cc2NC1C` (stereo not given) as the compound, how does the “activity, positive = activation” value read?
A: -15%

Q: For `CCOC(=O)c1ncn2c1CN(C)C(=O)c1cc(F)ccc1-2`, which “activity, positive = activation” value is on record?
A: -18.3%

Q: Which “activity, positive = activation” value does the source give for `COc1ccc(C2CNC(=O)C2)cc1OC1CCCC1` (stereo not given) here?
A: -8.12%

Q: Which “activity, positive = activation” value does the source give for `COc1ccc2[nH]cc(CCNC(C)=O)c2c1` here?
A: -23.4%

Q: Which “activity, positive = activation” value does the source give for `Cc1cc(C(C)(C)C)cc(C)c1CC1=NCCN1` here?
A: -7.5%

Q: With `Cn1ccc2cc3c(cc21)CCN3C(=O)Nc1cccnc1` as the compound, how does the Potency read?
A: 1000 nM (active)

Q: For `CCOC(=O)Nc1ccc(NCc2ccc(F)cc2)nc1N`, which “activity, positive = activation” value is on record?
A: -23.3%
